From PubChem BioAssay
In the library only some 5.7% were active in any assay of this set; here they are far more common.
KB-V1 cytotox – qHTS assay for MDR1-selective chemotherapeutics: Primary screen using the drug-selected MDR subline cells KB-V1; Potency, µM (doses to about 46.1 µM), hits mostly cytotoxic; 3.4% of 400,000 active; KB-V1 MDR cells viability, CellTiter-Glo, 72 h; further: potency means the concentration at half of the fitted maximal effect; nearly all actives have a fitted effect of over 60% in size
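Readout: CellTiter-Glo luminescence, 10 min after addition. Cells: KB-V1 MDR subline, 72 h at 37 degrees C with compound. Analysis: corrected, normalized data fitted to concentration-effect curves.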
Nrf2 block – Nrf2 qHTS screen for inhibitors; AID 504444, 2011; Potency, µM (titrated, usually from 46 µM), for the others: top-dose activity change, negative = inhibition, usual class: inhibitors; 2.1% of 360,000 active; A549 ARE-Fluc reporter, luciferase luminescence, 18-24 h; further: potency means the concentration at half of the fitted maximal effect; nearly all actives have a fitted effect of over 60% in size
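Cells were seeded and rested 2 h, then exposed to compounds for 18-24 h. CellTiter-Fluor was read first as a viability measure. BugLite was added 15 min before the final luminescent read of ARE-luciferase activity in A549 cells.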
Giardia kill – Small Molecules that selectively kill Giardia lamblia: qHTS; Giardia lamblia trophozoite viability; activity change, % at 7.66 µM, hits read low; 0.15% of 340,000 active; AID 540267, 2011; in the data active means activity change below about -80%; inconclusive means between about -30% and that limit;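 further: parasites exposed to compound for two days anaerobically before the ATP read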
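Trophozoites 100 cells/well + cpd; 48 hrs, 37 deg C, anaerobic. ATPLite 1-Step added, 15-30 min RT, luminescence read (ATP-based viability).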
KB-3-1 tox – qHTS assay for MDR1-selective chemotherapeutics: Primary screen using the parental adenocarcinoma cell KB-3-1; Potency, µM (top dose mostly 46.1 µM), hits mostly cytotoxic; 1.4% of 400,000 active; KB-3-1 viability, CellTiter-Glo ATP luminescence, 72 h; further: potency means the concentration at half of the fitted maximal effect; nearly all actives have a fitted effect of over 60% in size
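Multi-concentration cytotoxicity screen in KB-3-1 cells grown in DMEM lacking phenol red with 10% FBS. After 72 h at 37 °C with compound, ATP-dependent luminescence was recorded.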
A549 tox – Nrf2 qHTS screen for inhibitors: counterscreen for cytotoxicity. A549 ARE-Fluc cells, CellTiter-Fluor viability, 18-24 h. Potency, µM (titrated, usually from 46 µM), for the others: top-dose activity change, negative = cytotoxicity, hits mostly inhibitors. 0.16% of 390,000 active. AID 504648, 2011; further: potency means the concentration at half of the fitted maximal effect
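Cytotoxicity counterscreen: CellTiter-Fluor fluorescence was measured in A549 ARE_Fluc cells after 18-24 h of compound exposure in a concentration series. The subsequent BugLite luminescent read reports ARE-luciferase activity.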
PI4K2A block – qHTS for small molecular inhibitors of PI4K2A. purified PI4K2A, ADP-Glo luminescence, 1 h; active compounds read low. activity change, negative = inhibition, % at 76.9 µM. 0.13% of 420,000 active; in the data active means activity change below about -50%; inconclusive means mostly about -30% to -49%;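 further: -100% = wells without enzyme as full effect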
Target sequence (Q9BTU6 whole entry, looked up): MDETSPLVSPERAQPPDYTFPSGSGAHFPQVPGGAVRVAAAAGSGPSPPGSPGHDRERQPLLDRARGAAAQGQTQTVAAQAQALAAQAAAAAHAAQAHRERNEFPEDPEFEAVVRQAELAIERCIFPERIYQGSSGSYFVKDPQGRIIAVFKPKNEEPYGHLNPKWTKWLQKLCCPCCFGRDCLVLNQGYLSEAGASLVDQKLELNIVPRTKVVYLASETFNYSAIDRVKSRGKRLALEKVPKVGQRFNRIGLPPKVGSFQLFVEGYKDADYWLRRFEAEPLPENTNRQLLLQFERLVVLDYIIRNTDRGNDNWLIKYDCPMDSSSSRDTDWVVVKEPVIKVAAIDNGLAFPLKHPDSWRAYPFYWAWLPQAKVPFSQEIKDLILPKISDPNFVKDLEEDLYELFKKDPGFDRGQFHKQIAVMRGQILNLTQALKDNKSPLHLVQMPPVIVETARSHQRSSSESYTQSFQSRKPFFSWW
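PI4K2A activity was measured by ADP-Glo luminescence: enzyme (4 ug/mL stock) and phosphatidylinositol (1.2 mM stock) in Tris pH 7.5/MgCl2/EGTA/Triton X-100 buffer were reacted with ATP (300 microM stock) for one hour at ambient temperature.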
Starred values were filed as active, the others as inactive; i = inactive; u = inconclusive; x = no result given. Unless noted, the call rests on the fitted dose curve; in most records, active means well fitted curve in the direction sought with a large enough effect; inconclusive means small, poorly fitted or top-dose-only effect, or another doubt; inactive means no such curve, though single readings can be large; an effect the other way counts as inactive or inconclusive. Unless noted, on the % scale 0 is the no-effect control and ±100 the full control effect.

SMILES	KB-V1 cytotox	Nrf2 block	Giardia kill	KB-3-1 tox	A549 tox	PI4K2A block
O=C(O)c1ccc2c3c(ncnc13)-c1ccccc1C2=O	i	2.6µM*	u	u	3.3µM*	-4
COc1ccc(-c2cc([C@H]3[C@H]4C=CC[C@@H](C)[C@@H]4C(=O)N3Cc3ccccc3)ccc2F)cc1	u	u	-14	16µM*	0%	2
CCOc1ccc(-n2c(COc3ccc(Cl)cc3)nnc2SCC(=O)Nc2ccc(OCc3ccccc3)cc2)cc1	x	x	x	x	x	-2
O=c1oc(C2(O)CCCCC2)cc2ccccc12	i	-5%	-3	i	0%	-1
Cc1ccc(NC(=O)N2CCN(Cc3ccc4c(c3)OCO4)CC2)cc1	21µM*	u	59	i	u	0
COC(=O)c1ccc(CN(c2ccccc2Cl)S(C)(=O)=O)cc1	i	-26%	-11	i	6%	2
CCCCn1c(N)c(N(CCC(C)C)C(=O)COC(=O)c2sccc2C)c(=O)[nH]c1=O	i	-17%	9	i	-7%	-1
COc1ccc(CCNC(=S)N2CCC(C(=O)c3ccc(F)cc3)CC2)cc1OC	4.1µM*	16µM*	u	u	1%	5
COc1ccc(C2CC(C(F)(F)F)n3nc(C(=O)NCc4c(C)nn(C)c4C)c(Cl)c3N2)cc1 (configuration not stated)	6.5µM*	21µM*	0	u	-9%	0
CCOC(=O)c1ccc(N2C(=O)c3n[nH]c(C)c3C2c2ccc(CC)cc2)cc1 (configuration not stated)	i	0%	x	i	3%	1
C=CCN1C(=O)[C@@H](CC(=O)NCc2cccc3ccccc23)[C@]2(C(=O)OC)CCCCC=C12	x	x	x	x	x	-6
CN1\C(=C/C=C/C=C/C=[N+](C)C)C(C)(C)c2ccccc21	8.2µM*	u	-28	u	u	-19
CC(C)C1C(=O)N(Cc2cn(CC3CCCCC3)nn2)CCS(=O)(=O)N1Cc1ccc(-c2ccc(F)nc2)cc1 (configuration not stated)	u	x	x	16µM*	x	3
CCN(CC)C(=O)c1oc(=O)c2ccccc2c1-c1ccc(C)cc1	x	x	x	x	x	2
O=C(CNCc1ccccc1Cl)Nc1ccccc1N1CCCCC1	i	-10%	u	i	4%	-3
CCN(C(=O)COc1ccc(C)cc1OC)c1cccc2ccccc12	12µM*	-30%	-3	i	-7%	5
O=C(Nc1ncc(Cc2ccc(Cl)cc2Cl)s1)c1ccc([N+](=O)[O-])cc1	u	u	1	5.8µM*	1%	3
Cc1ccc(C(=O)N2CCN(Cc3nc4sc5c(c4c(=O)[nH]3)CCCC5)CC2)cc1	16µM*	7%	1	u	1%	-1
c1nc(N2CCC(N3CCCC3)CC2)c2cc(-c3ccc4c(c3)OCO4)ccc2n1	i	-2%	x	i	2%	x
Cc1ccc(N(CC(=O)NCC2CCCO2)S(=O)(=O)c2ccc(Cl)cc2)cc1C (configuration not stated)	i	u	18	i	-1%	-2
O=c1oc2cc(O)ccc2cc1-c1nc2ccccc2o1	i	x	x	i	x	-21
CCOC(=O)c1csc(NC(=O)C2CCCN(S(=O)(=O)c3ccccc3[N+](=O)[O-])C2)n1 (configuration not stated)	x	x	x	x	x	-3
C=CCNC(=O)c1ccccc1NC(=O)c1ccc(Cl)c(S(=O)(=O)Nc2cc(C)ccc2C)c1	21µM*	u	8	i	-16%	-1
COc1ccc(NS(=O)(=O)c2cccc(NC(=O)C3=NN(c4ccccc4)C(=O)CC3)c2)cc1	i	-19%	7	u	-8%	1
COC(=O)c1c(C)n(-c2ccccc2)c2ccc(O)cc12	21µM*	1%	3	u	-8%	-3
SMILES	KB-V1 cytotox	Nrf2 block	Giardia kill	KB-3-1 tox	A549 tox	PI4K2A block
CC(=O)OCC(=O)[C@@]12OC3(CCCC3)O[C@@H]1C[C@H]1[C@@H]3CCC4=CC(=O)C=C[C@]4(C)[C@@]3(F)[C@@H](O)C[C@@]12C	i	u	-5	i	-6%	2
Cc1ccccc1NC(=O)c1ccc2[nH]c(C)c(C)c2c1	x	-28%	x	x	1%	-8
CCOC(=O)Cc1csc(/N=C/c2c(O)n(-c3ccccc3C(F)(F)F)c(=O)c3ccccc23)n1	i	13µM*	4	u	-20%	0
CC1CCCCN1S(=O)(=O)c1ccc(S(=O)(=O)NCCc2ccncc2)cc1 (configuration not stated)	21µM*	-22%	6	i	4%	-1
CCOC(=O)c1noc2ncnc(N3CCN(c4ccccc4OC)CC3)c12	u	-27%	x	u	3%	-4
COc1ccc(C(=O)NC2CCCc3ccccc32)cc1[N+](=O)[O-] (configuration not stated)	5.8µM*	-29%	2	u	-16%	-1
Cc1ccccc1Cn1nnc2c1C(=O)c1ccccc1C2=O	13µM*	u	u	u	-3%	-5
CN(C)CCCN1C(=O)c2cccc3c([N+](=O)[O-])ccc(c23)C1=O	u	-20%	0	23µM*	0%	-4
Cc1ccc(S(=O)(=O)NCC(=O)NCc2ccncc2)cc1	i	2%	13	i	1%	7
CCOc1ccc(C2c3c(-c4ccc(C)cc4)n[nH]c3C(=O)N2c2ccc(Cl)cc2)cc1 (configuration not stated)	u	u	x	u	u	-7
CN(C)c1ccc(/C=C/c2c(F)cnc3ccccc23)cc1	u	x	x	9.2µM*	x	x
CC1CC(C)(C)NC(=S)N1CCC(=O)Nc1ccc2c(c1)OCCO2 (configuration not stated)	u	u	-3	23µM*	-19%	-2
O=C(C[N+]1(CCc2ccccc2)CCOCC1)c1cccc([N+](=O)[O-])c1	i	x	x	i	x	x
CCOC(=O)c1c(C)[nH]c(CCC(=O)Nc2c(C)cccc2CC)c1C	x	x	x	x	-12%	-1
C=Cc1nc(Nc2cc(F)cc(F)c2)nc(NC2CCCC2)n1	x	10%	x	x	-3%	x
Cc1cn2c(=O)cc(COC(=O)c3cccc(NC(=O)C(C)Oc4ccccc4)c3)nc2s1 (configuration not stated)	x	x	x	x	0%	-2
CC(=O)c1sc(Nc2ccccn2)nc1C	u	u	-16	15µM*	14%	14
CC(=O)Nc1cccc(NC(=O)c2c(-c3ccccc3)c(-c3ccccc3)nn(C)c2=O)c1	x	-4%	x	x	0%	1
